# High-throughput results deposited in PubChem by National Center for Advancing Translational Sciences (NCATS).
# TGFb inhibitor – blocks TGF-b signaling | HepG2 CAGA-GFP TGF-b/SMAD3 reporter, GFP fluorescence, 18 h; TGF-beta stimulated, 500 pg/mL final | Potency, µM (highest dose often 46.1 µM), hits mostly inhibitors | 410,000 tested, 1.2% active | AID 588855; note: nearly all actives have a fitted effect of over 65% in size
#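 TGF-beta reporter screen: HEPG2 CAGA-GFP, 1% FBS, 500 pg/mL TGF-beta final, 18 h; per-cell GFP summed per well; curves fitted and categorized by class.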
# HT1080 IDH1KD tx – kills HT-1080 cells with IDH1 knockdown. Potency, µM (top dose mostly 46.1 µM), usual class: cytotoxic. AID 686971. HT-1080 IDH1 knockdown viability, ATP luminescence, 48 h. 360,000 tested, 2% active
#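 After a 2 h attachment period, IDH1KD HT-1080 cells took pin-transferred compound for 48 h at 37 °C; ATP-based luminescence after 10 min room-temperature reagent incubation reported viability.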
# TDP1 cell noCPT – qHTS for Inhibitors of human tyrosyl-DNA phosphodiesterase 1 (TDP1): qHTS in cells in absence of CPT. DT40 Tdp1-/- hTDP1 cells, no CPT, ATP luminescence, 48 h. Potency, µM (titrated, usually from 46.2 µM), most hits filed as inhibitors. 420,000 tested, 15% active; note: nearly all actives have a fitted effect of over 55% in size
#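 Chicken DT40 Tdp1-/- cells complemented with human TDP1, screened without camptothecin (DMSO vehicle only), 400 cells/well. Compounds pin-transferred, cells incubated at 37 °C for at least 48 hr. Growth read as ATP-dependent luminescence (CellTiter-Glo, 30 min at RT).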
# HT1080-NT tox – kills 2HG-producing HT-1080-NT fibrosarcoma cells | HT-1080-NT fibrosarcoma viability, CellTiter-Glo ATP luminescence, 48 h | Potency, µM (titrated, usually from 46.1 µM), hits mostly cytotoxic | 360,000 tested, 1.6% active | AID 686970;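 note: NT is the 2HG producing partner of a matched IDH1 knockdown line; nearly all actives have a fitted effect of over 55% in size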
#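 Luminescent CellTiter-Glo readout after 48 hours of compound exposure at 37 degrees C defined viability of HT-1080-NT cells. Activity was normalized to DMSO wells and cell-free media wells; concentration-response curves were fitted and assigned curve classes.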
# HepG2 tox – HepG2 cytotoxicity, counter-screen for TGF-b inhibitors. HepG2 CAGA-GFP viability, ATP luminescence, 18 h. Potency, µM (titrated, usually from 46.1 µM), most hits filed as cytotoxic. 410,000 tested, 0.76% active. AID 588856
#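 HepG2 CAGA-GFP cells (1000/well, DMEM with 1% FBS) received compound, then TGF-beta at 500 pg/mL final, and were incubated 18 hours at 37 degrees C. Viability was read by CellTiter-Glo luminescence. Media-only wells were set as complete cell-killing and DMSO as no toxicity.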
# TDP1 cell CPT – DT40-hTDP1 cell growth loss with CPT; chicken DT40 Tdp1-/-;hTDP1 cells + 20 nM CPT, ATP luminescence, 48 h; Potency, µM (titrated, usually from 46.2 µM), hits mostly inhibitors; 420,000 tested, 12% active; AID 686979; note: nearly all actives have a fitted effect of over 55% in size
#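 Cell growth measured by CellTiter-Glo luminescence after a minimum 48 h, 37 C compound exposure with 20 nM CPT in Tdp1-knockout DT40 cells stably expressing hTDP1, seeded 400/well; qHTS titration format.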
# Hits are given with their value; . = inactive; ? = inconclusive; / = no result given; [ ] = remark or other dose. Sampled rows, rich in hits. Any-hit rate of the full collection: about 17%. Calls come from the whole dose curve; as a rule, active = well fitted curve in the direction sought with a large enough effect; inconclusive = small, poorly fitted or top-dose-only effect, or another doubt; inactive = no such curve, though single readings can be large; an effect the other way counts as inactive or inconclusive.
SMILES,TGFb inhibitor,HT1080 IDH1KD tx,TDP1 cell noCPT,HT1080-NT tox,HepG2 tox,TDP1 cell CPT
CC(C)NC(=S)N/N=C/c1c[nH]c2ccccc12,.,.,3.7µM,.,.,4.6µM
CC(=O)Nc1cccc(NC(=O)CCNC(=O)c2ccccc2)c1,.,.,.,.,.,.
COc1cccc(Nc2cc(-c3ccccc3)nc(C)n2)c1,.,/,?,/,.,?
COc1ccc2[nH]cc(CCNC(=O)c3cnn(-c4ccccc4Cl)c3C3CCN(C(=O)OC(C)(C)C)CC3)c2c1,?,/,10.3µM,/,.,13µM
Cc1cc(C(C)(C)C)oc1C(=O)N(CC(=O)NC1CCCC1)Cc1ccc(F)cc1,.,.,?,.,.,20.6µM
Cc1ccccc1Nc1c(-c2cccc(N(C)C)c2)nc2ccc(Br)cn12,.,/,23µM,/,.,13µM
Cc1ccc(CNC(=O)CN2C(=O)C3CCCCN3c3ccc(C(=O)N4CCCC4)cc32)cc1 (stereo not drawn),?,/,.,/,.,.
O=C(/C=C/c1cn(CC(O)CN2CCCCCC2)c2ccccc12)c1ccc(Br)cc1 (stereo not drawn),?,/,13µM,/,.,16µM
COc1cc(=O)n2c(c1C(=O)NCc1ccco1)CCN(Cc1cccc(C)n1)CC2,/,/,.,/,/,.[9.04 µM]
CCNc1nc(NC(C)C)nc(N(C#N)CCOc2ccccc2)n1,?,.,23µM,.,.,23µM
COc1ccccc1C(NC(=O)C1CCN(CCOc2ccc3ccccc3c2)CC1)c1ccccn1 (stereo not drawn),14µM,18µM,15µM,18µM,.,15µM
CCOC(=O)N1CCN(S(=O)(=O)c2ccc3c(c2)CC(C)N3C(=O)C2CC2)CC1 (stereo not drawn),.,.,.,.,.,?
Cc1cccc(N2CCN(S(=O)(=O)c3ccc4c(c3)C(C)(C)C(=O)N4C)CC2)c1C,.,.,?,.,.,?
Cc1cccc(N(C(=O)c2cnc3n(c2=O)CCS3)C2CCCCC2)c1,.,.,?,.,.,12µM
Cc1c(C(=O)NC2CCCCC2)sc2ncnc(NCCN(C)C)c12,/,/,.,/,/,.
CCc1ccccc1NC(=O)CSc1nnc(-c2ccc(OC)cc2)s1,?,/,.,/,.,.
CSc1oc(-c2ccc(F)cc2)nc1S(=O)(=O)c1ccc(F)cc1,.,.,23.1µM,.,.,14.6µM
CCCCNC(=O)CSc1nc2cc3c(cc2c(=O)n1CCC(=O)NCCc1ccc(OC)c(OC)c1)OCO3,.,.,.,.,.,?
O=C(c1cccc(C(F)(F)F)c1)C1CCCN(Cc2cccn2-c2ccccn2)C1 (stereo not drawn),?,?,15µM,?,.,15µM
O=C(/C=C/c1ccc([N+](=O)[O-])cc1)NCCc1ccccc1,.,.,?,.,.,?
COCC(=O)N1CCC(Oc2ccc(C(=O)NC(C)c3csc(C)n3)cc2)CC1 (stereo not drawn),.,.,.,.,.,.
COc1cccc(NC2=C(Cl)C(=O)OC2OC(=O)c2ccco2)c1 (stereo not drawn),.,.,14.6µM,?,.,11.6µM
Cc1n[nH]c2c([N+](=O)[O-])c(=O)[nH]c(=O)n12,.,.,.,.,.,.
Cc1cc(C(=O)N2CCCC(N3CCN(c4ccccc4C)CC3)C2)n(C)n1 (stereo not drawn),.,.,?,.,.,?
COc1ccc(NC(=O)CCn2c(=S)[nH]c3ccccc3c2=O)cc1Cl,.,.,.,?,.,.
SMILES,TGFb inhibitor,HT1080 IDH1KD tx,TDP1 cell noCPT,HT1080-NT tox,HepG2 tox,TDP1 cell CPT
CN1C(=O)C(C)(C)c2cc(S(=O)(=O)N3CCN(c4ccccc4F)CC3)ccc21,.,.,23µM,.,.,?
CCC1C(=O)NCCN1Cc1ccc2c(c1)CN(Cc1cccn1-c1ccc(Cl)cn1)CCO2 (stereo not drawn),/,/,?,/,/,.[9.04 µM]
O=C(COC(=O)/C=C/c1cccc(F)c1)Nc1ccccc1-c1ccccc1,.,.,.,.,.,.
CCOC(=O)C1CCCCN1S(=O)(=O)c1ccc2c(c1)CC(C)N2C(=O)C1CCC1 (stereo not drawn),.,.,9.2µM,?,.,23µM
COc1ccc(CN2C(=O)C(CC(C)C)Nc3ncnc(N4CCCCC4)c32)cc1 (stereo not drawn),.,.,?,.,.,?
COc1ccc(CNC(=O)Cn2c(SCC(=O)N(C)c3ccccc3)nc3ccccc32)cc1,.,/,18µM,/,.,?
CC1(C)C(=O)C=C[C@@]2(C)C1C=C[C@@]1(C)C2CC[C@@]2(C)C(c3ccoc3)OC(=O)C3OC312 (stereo partly drawn),/,/,12µM,/,/,16µM
O=C(c1cc(COc2ccc(F)cc2Cl)on1)N1CCC(OCc2cccnc2)CC1,?,.,9.2µM,.,.,16.4µM
CCc1ccc(NCc2cc3cc(OC)c(OC)cc3n(CC(=O)Nc3ccc(F)cc3)c2=O)cc1,.,/,/,/,.,/
COC(=O)C1CCN(C(=O)CN2C(=O)NC(CC(C)C)C2=O)CC1 (stereo not drawn),.,.,.,.,.,.
O=C(c1ccc(S(=O)(=O)Nc2cccc(C(F)(F)F)c2)cc1)N1CCN(c2ccccc2O)CC1,?,?,23µM,.,.,?
COc1ccccc1-c1cncnc1NCc1ccccc1,/,/,.,/,/,.
O=C(COc1ccccc1-c1nc(-c2ccccc2)no1)Nc1ccc([N+](=O)[O-])cc1,.,/,.,/,.,.
CC(=O)NCCNC(=O)C1(C)Cc2c(-c3ccc(NC(C)=O)cc3)ccnc2O1 (stereo not drawn),.,.,?,.,.,.
Cc1ccccc1NC(=O)CN(c1ccc(Cl)cc1Cl)S(=O)(=O)c1ccccc1,?,/,?,/,.,18µM
CCOc1ccc(N=C(C)C2=C(O)c3ccccc3C2=O)cc1,.,.,?,.,.,.
COc1ccc(S(=O)(=O)N2CCc3cc4c(cc3C2C)OCCCO4)cc1 (stereo not drawn),?,.,?,.,.,16µM
O=C(CSc1nc2ncccc2[nH]1)Nc1cc(F)ccc1F,.,/,?,/,.,.
O=C(Nc1ccccc1O)c1ccc(NC(=O)C2CC2)cc1,.,?,12µM,?,.,12µM
COc1cc2c(c(OC)c1OC)C(c1ccc3c(c1)OCO3)CC(=O)O2 (stereo not drawn),.,.,.,.,.,.
CCOCCCN1C(=O)CN(C2CCCCCC2)C(=O)C1c1ccc(OCC)c(OC)c1 (stereo not drawn),.,/,.,/,.,.
